In PubChem BioAssay AID588334 (Broad Institute, 2011):
About 2,300 (0.77%) of roughly 300,000 compounds were called active. The sample holds actives, similar compounds and a random draw of the others, so the mix is not that of the screen.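 How the source made its calls: active means mean activation of at least 80% with every replicate also reaching 80%; inconclusive means mean reaches 80% but some replicate falls short; inactive means the rest.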

assay: activators of MITF-driven TRPM1 promoter reporter, primary screen, cell-based, SK-MEL-5, luciferase, single point (AID 588334); conditions: SK-MEL-5 TRPM1-promoter luciferase, 24 h; at 12.5 µM; active compounds read high; % of positive control, neutral wells = 0;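 further: 0% = neutral control wells and 100% = parthenolide positive control wells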

activation, active:
CSc1ccccc1NC(=O)c1cnc2sc(C)cn2c1=O 126%
Cc1ccnc(NC(=O)c2ccc(NC(=O)c3ccco3)cc2)c1 109%
Cn1c(-c2ccc(C(F)(F)F)cc2)cc2onc(-c3ccccc3)c2c1=O 126%
Cc1cc(C)c2nc(NC(=O)C3CCCO3)sc2c1 (stereo not drawn) 81.4%
COc1cccc2[nH]c(C(=O)NCCc3ccccc3)cc12 110%
Cc1occc1C(=O)Nc1nnc(C2CCCCC2)s1 91.3%
COc1ccc(-c2noc(-c3cccc(OC)c3OC)n2)cc1OC 88.3%
Cc1nc2cc(NCc3cccs3)ccc2n1C 90.7%
COc1ccc2nc(SCc3ccccc3)nc(C)c2c1 91.9%
Cc1nn2cc(-c3ccc(Cl)cc3)cnc2c1Br 132%
CC(=O)Nc1cccc(-c2csc(Nc3cccc(C)n3)n2)c1 137%
O=C(c1noc2c1CCCC2)N1CCc2ccccc2C1 127%
CC(C)c1ccc(NC(=O)Cn2ncc3ccccc32)cc1 93%

activation, inactive:
CC(C)(C)OC(=O)N(Cc1ccccc1)Cc1ccc(OCc2cccc(NC(=O)c3ccccc3)c2)cc1 -13.4%
C/C(=N\Nc1ccc(Cl)nn1)c1ccccc1O -45.2%
COc1ccc2sc(-c3ccc(N(C)C)cc3)c(C#CCO)c2c1 51.4%
CCc1ccc(NC(=O)Cn2nnc(C(=O)NCc3ccc4c(c3)OCO4)c2N)cc1 -0.586%
Clc1ccc(-c2csc(-c3ccncc3)n2)cc1 33.5%
Cc1cccc(NC(=O)Nc2ccc(OCc3ccccc3)cc2)n1 -1.41%
Cc1cc([N+](=O)[O-])ccc1NC(=O)C1CCCO1 (stereo not drawn) -1.67%
COc1ccc([C@H]2CC(=O)C=C(/C=C/c3ccc(Cl)cc3)C2)cc1 55.4%
O=C1COc2c1ccc(O)c2O 1.19%
COc1cc2c(cc1CNC[C@H]1O[C@@H](n3cnc(C(N)=O)n3)[C@H](O)[C@@H]1O)OCO2 -7.21%
Nc1nnc(SCn2nnc3ccccc3c2=O)s1 -7.75%
Cc1nc2cc(NC(=O)Nc3cccc(F)c3)ccc2n1C 12.9%
Cc1nc2ccc(NC(=O)C(F)(F)F)cc2o1 -1.51%
COc1ccc(NC(=S)N2CCCC(CO)C2)c(OC)c1 (stereo not drawn) -5.46%
COc1ccc(CN2C(CC(=O)Nc3cccnc3)c3ccc(C(F)(F)F)cc3S2(=O)=O)cc1 (stereo not drawn) 11.4%
CCCOc1ccc(C(=O)NCCc2ccccc2)cc1 -2.06%
O=C(NC1CCCCCC1)c1cccnc1Sc1ccc(Cl)cc1 6.6%
CSCCC1NC(=O)N(CC(=O)Nc2cccc(S(=O)(=O)N3CCCCCC3)c2)C1=O (stereo not drawn) 11.8%
NC(=O)C1(Nc2ccc(-c3ccccc3)cc2)CCCC1 5.06%
Cc1cccc(NC(=O)c2ccc(S(=O)(=O)N(C)c3ccccc3)cc2)n1 1.38%
O=C(O)c1ccc(N/N=C/c2ccc3ncccc3c2)cc1 -58.9%
Cc1ccc(-c2nc(-c3ccncc3)no2)c(C)c1 70.8%
Cn1cc(C2OC(=O)c3ccccc32)c2ccccc21 (stereo not drawn) -10.6%
CC(C)c1ccc(/C=C/C(=O)NCCCN2CCOCC2)cc1 4.51%
C=C(C)C(=O)Nc1cccc(C(C)=O)c1 5.72%
NC1=NOC(=O)C1C1CCCCC1 (stereo not drawn) -0.578%
O=C(Nc1cccc(S(=O)(=O)N2CCCC2)c1)c1cncc(Br)c1 15.2%
COc1ccc(-c2ccc3c(c2)C2CC3CCN2CCC#N)cc1 (stereo not drawn) 0.239%
COc1ccc(N2CCN(Cc3nnc(-c4ccccc4)o3)CC2)cc1 -2.12%
CCOc1ccc(C(=O)Nc2cccc(-c3ccc4nncn4n3)c2)cc1 52.8%
CNN/C(N=Cc1ccc([N+](=O)[O-])s1)=N\S(=O)(=O)c1cc(C)c(Cl)cc1SCc1ccccc1 -22.7%
CCC(C)C1(C2CCCC2)NC(=O)NC1=O (stereo not drawn) -0.575%
C[C@H](O)[C@@H]1C(=O)N2CCc3ccc(N4CCOCC4)cc3[C@@H]2C[C@@H]1N(C)C(=O)C(C)(C)C 3.72%
Cn1c(N)cc(=O)n(C)c1=S -8.41%
O=C(Nc1ccccc1)c1ccc2c(c1)OCCCO2 24.5%
COc1ccc(CC(=O)NC(C)c2ccc(Cl)c(Cl)c2)cc1S(=O)(=O)N1CCOCC1 (stereo not drawn) 6.68%
CN1CCOC1c1ccc(C2OCCN2C)cc1 (stereo not drawn) -9.68%
O=Cc1ccc(Oc2cccc(C(F)(F)F)c2)nc1 2.89%
COc1cccc(-c2noc(C3CCCN(C(=O)c4ccc(F)cc4)C3)n2)c1 (stereo not drawn) -11.5%
CCOc1cc(C(=O)N(Cc2ccccc2)c2ccc(C)cc2)ccc1OCC(=O)N1CCOCC1 -10.1%
Cc1ccc(OCc2cc(C(=O)N(C)CCn3ccnc3C)no2)cc1C 11%
CC[C@]12c3[nH]c4cc(CCC(=O)N(C)C)ccc4c3CCN1C(=O)[C@@H](CC(=O)NCC13CC4CC(CC(C4)C1)C3)C[C@@H]2C(=O)N1CCN(C(=O)C2CC2)CC1 5.19%
COc1cccc(CC(=NO)c2cccc(OC)c2)c1 1.7%
COc1ccc(CNCCCn2cnc3c(OCc4ccccc4)ncnc32)cc1 7.28%
Nc1cc2c(cc1Br)-c1ccc(F)cc1C2=O 7.07%
COc1ccc(-c2noc(CCCC(=O)NC3CCCC3)n2)cc1OC 4.98%
COc1ccccc1C(=O)Nc1ccc(C)c(S(=O)(=O)N2CCCCC2)c1 -6.44%
COc1ccc(-c2ccc3c(c2)[C@@H]2C[C@H](N(C)S(=O)(=O)c4ccccc4)[C@H]([C@H](C)O)C(=O)N2CC3)cc1 -7.92%
O=C1CC(c2ccccc2)C(=O)N2C(=O)CC(c3ccccc3)C(=O)N12 (stereo not drawn) 1.12%
Cc1ccc(NC(=O)c2oc(=O)c3ccccc3c2-c2ccccc2)c(C)c1 -8.24%
